The results in this text go back to PubChem BioAssay (NCATS).

Test [1] concerns Zika virus NS2B-NS3 protease. Description: Primary screen GU AMC qHTS for Zika virus inhibitors (AID 1347154). Note: nearly all actives have a fitted effect of over 70% in size. A digest of the protocol:
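Unlinked Zika NS2B hydrophilic domain–NS3 protease complex at 25 nM in 10 mM Tris-HCl pH 8.0, 0.01% Tween 20, with an AMC peptide substrate. Fluorescence change (340/450 nm) over 15 min at room temperature, normalized to controls, fitted to 4-parameter Hill.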

Test [2] addresses Mitogen-activated protein kinase 10 (Mus musculus) (UniProt Q61831). Put plainly: JNK3 AlphaScreen Assay (AID 530; active = well fitted curve in either direction with a large enough effect, not every such curve was filed as active;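 note: kinase came from lysate of stimulated human HepG2 cells; signal reports phosphorylation of biotinylated GST-cJun 1-79 at Ser73 with 10 µM ATP; series mostly up to about 57 µM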). The essentials:
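Pre-activated (IL-1β/TNFα) JNK3 in HepG2 lysates phosphorylates biotin-GST-cJun(1-79), 10 uM ATP; anti-phospho-cJun(Ser73) AlphaScreen read at room temperature, pH 7.6 Tris buffer. Compounds pre-incubated 15 min as titrations.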

In test [3] the target is 3',5'-cyclic-AMP phosphodiesterase 4B (Homo sapiens) (UniProt Q07343). Put plainly: qHTS Assay for Inhibitors of PDE-IV (AID 607; active = well fitted activation curve with a large enough effect in the main read-out, with a control signal flat, not every such curve was filed as active). The essentials: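 HEK293 ACTOne cells with CNG channel (1000/well), endogenous PDE4; membrane potential dye, compounds up to 22.9 uM final. Fluorescence Ex 535/Em 590; RO 20-1724 (100 uM final) as reference.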
Sequence of 3',5'-cyclic-AMP phosphodiesterase 4B (Homo sapiens) (Q07343 whole entry, looked up): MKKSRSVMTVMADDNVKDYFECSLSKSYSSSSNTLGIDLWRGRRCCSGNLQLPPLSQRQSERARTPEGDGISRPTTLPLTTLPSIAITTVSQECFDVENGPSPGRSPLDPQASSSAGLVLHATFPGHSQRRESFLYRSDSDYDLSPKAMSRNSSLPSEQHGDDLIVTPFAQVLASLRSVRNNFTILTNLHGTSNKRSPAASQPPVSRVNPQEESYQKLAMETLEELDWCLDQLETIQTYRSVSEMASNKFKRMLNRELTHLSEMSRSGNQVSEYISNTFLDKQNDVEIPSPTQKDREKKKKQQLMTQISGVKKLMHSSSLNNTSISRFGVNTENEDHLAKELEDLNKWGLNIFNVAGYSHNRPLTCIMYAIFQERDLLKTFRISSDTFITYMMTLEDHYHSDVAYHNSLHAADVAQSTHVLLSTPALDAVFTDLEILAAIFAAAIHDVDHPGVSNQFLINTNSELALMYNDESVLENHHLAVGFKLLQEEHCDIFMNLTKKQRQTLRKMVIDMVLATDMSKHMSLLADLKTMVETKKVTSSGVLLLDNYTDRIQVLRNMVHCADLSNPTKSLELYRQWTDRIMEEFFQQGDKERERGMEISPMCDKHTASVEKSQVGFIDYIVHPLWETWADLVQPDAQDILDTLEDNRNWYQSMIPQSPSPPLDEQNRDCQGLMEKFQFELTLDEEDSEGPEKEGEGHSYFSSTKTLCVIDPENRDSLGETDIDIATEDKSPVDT
Test [4] addresses DNA dC->dU-editing enzyme APOBEC-3G (Homo sapiens) (UniProt Q9HC16). Description: qHTS for inhibitors of Vif-A3G interactions: Validation (AID 588379). A digest of the protocol: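 HeLa cells stably expressing Vif and A3G-eYFP, 700 cells/well, incubated overnight at 37 deg C, then exposed to compound overnight at 37 deg C. Inhibition of Vif-mediated degradation read as increased yellow fluorescence (Ex 488/Em 500-530) by laser-scanning cytometry.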

Test [5] deals with Luciferin 4-monooxygenase (Photinus pyralis) (UniProt P08659). Put plainly: Biochemical firefly luciferase enzyme assay for NPC (AID 624030).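 Note: purified P. pyralis luciferase at 10 nM with luciferin and ATP substrate; series mostly up to about 59 µM; nearly all actives have a fitted effect of over 70% in size.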 A digest of the protocol:
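Purified P. pyralis luciferase at 10 nM in 50 mM Tris Acetate (final), luminescence read within 5 minutes of enzyme addition to compounds. Activity normalised to PTC124 versus DMSO; concentration-response curves classed by r2, magnitude and activity.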

The nature of test [6]: Counterscreen qHTS for small molecule stabilizers of the endoplasmic reticulum resident proteome: GLuc-NoTag assay (AID 1508627). Note: potency is the fitted concentration of half-maximal effect. A digest of the protocol:
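SH-SY5Y cells stably expressing constitutively secreted GLuc without SERCaMP tag, exposed to compound for 19 hr, then to 100 nM thapsigargin for 4 hr at 37C. Medium luciferase was read by coelenterazine luminescence without lysis.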

The nature of test [7]: Confirmatory qHTS for small molecule stabilizers of the endoplasmic reticulum resident proteome: Secreted ER Calcium Modulated Protein (SERCaMP) assay (AID 1508628). Note: potency is the fitted concentration of half-maximal effect; nearly all actives have a fitted effect of over 40% in size. A digest of the protocol: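 SH-SY5Y cells stably expressing GLuc-SERCaMP, treated 16 h with compound (primary 1.53, 7.67, 38.3 uM; confirmation 11 concentrations, up to 76.6 uM), then 100 nM thapsigargin for 4 h. Secreted Gaussia luciferase in medium read by coelenterazine luminescence.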

Results filed as inconclusive are left out. The source made the active and inactive calls. Unless noted, calls come from the whole dose curve; as a rule, active = well fitted curve in the direction sought with a large enough effect; inconclusive = small, poorly fitted or top-dose-only effect, or another doubt; inactive = no such curve, though single readings can be large; an effect the other way counts as inactive or inconclusive.

Sequence of DNA dC->dU-editing enzyme APOBEC-3G (Homo sapiens) (Q9HC16 whole entry, looked up): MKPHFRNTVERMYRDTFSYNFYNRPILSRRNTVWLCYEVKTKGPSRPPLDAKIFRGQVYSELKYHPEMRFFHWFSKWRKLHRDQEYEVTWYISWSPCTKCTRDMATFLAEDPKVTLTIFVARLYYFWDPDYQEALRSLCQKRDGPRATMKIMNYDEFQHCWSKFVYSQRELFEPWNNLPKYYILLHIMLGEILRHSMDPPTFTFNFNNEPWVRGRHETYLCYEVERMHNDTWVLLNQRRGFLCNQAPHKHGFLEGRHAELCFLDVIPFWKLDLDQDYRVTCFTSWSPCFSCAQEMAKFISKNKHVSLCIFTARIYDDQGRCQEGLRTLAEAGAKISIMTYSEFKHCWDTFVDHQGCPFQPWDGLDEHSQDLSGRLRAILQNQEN
Sequence of Luciferin 4-monooxygenase (Photinus pyralis) (P08659 whole entry, looked up): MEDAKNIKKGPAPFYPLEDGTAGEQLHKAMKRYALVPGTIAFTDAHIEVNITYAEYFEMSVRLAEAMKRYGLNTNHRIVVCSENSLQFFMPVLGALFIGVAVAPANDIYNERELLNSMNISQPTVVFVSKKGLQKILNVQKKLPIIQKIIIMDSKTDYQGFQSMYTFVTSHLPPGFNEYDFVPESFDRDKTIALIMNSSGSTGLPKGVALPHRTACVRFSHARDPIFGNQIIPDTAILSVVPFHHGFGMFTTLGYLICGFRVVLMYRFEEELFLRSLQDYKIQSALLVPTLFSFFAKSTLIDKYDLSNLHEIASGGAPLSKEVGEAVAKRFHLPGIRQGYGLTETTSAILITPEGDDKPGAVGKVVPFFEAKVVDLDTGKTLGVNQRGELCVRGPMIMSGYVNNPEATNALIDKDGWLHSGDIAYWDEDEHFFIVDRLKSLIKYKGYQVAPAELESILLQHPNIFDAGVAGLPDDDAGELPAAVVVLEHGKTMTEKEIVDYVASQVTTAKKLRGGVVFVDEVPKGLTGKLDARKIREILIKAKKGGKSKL

`O=C(/C=C/c1ccc(Cl)cc1)N[C@@]12CCC(=O)[C@@H]3Oc4c(O)ccc5c4[C@@]31CCN(CC1CC1)C2C5`: the Potency result in test [1] was “inactive”.

For `C[C@H]1C[C@H](C)C(=O)[C@@H]([C@H](O)CC2CC(=O)NC(=O)C2)C1`, the result in test [2] was inactive. In addition, the Potency result in test [3], in test [4], in test [5] and in test [1] was “inactive” each time. The Potency in test [6] is 1.58 µM (active); in test [7], 282 nM (active).

Turning to `Oc1ccc2c3c1O[C@H]1c4c(c5ccccc5n4Cc4ccccc4)C[C@@]4(O)C(C2)N(CC2CC2)CC[C@]314`, the Potency entry in test [1] is “inactive”.
